The supplement of paper PMC10849652
The full data set covers some 7,900 targets. This sample favours those with a hit. About 0.6% of all pairs of compound and target were hits. A number with no mark means an inactive call.

What was measured:
Assay in all cases: log2 fold change, soluble protein after heating vs DMSO (PISA); higher = thermal stabilisation; K562 cells, 10 uM, 30 min; active = over 0.2 and 3.5 SD of the protein, either way, in both replicates (recomputed)
[1] = compound: CC[C@@H]1C(=O)N(C)c2cnc(Nc3ccc(C(=O)NC4CCN(C)CC4)cc3OC)nc2N1C1CCCC1
Summary of the method: (§1)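 Quantification of soluble protein used TMTpro 16plex LC-MS/MS, with channel sums equalised. Samples were the supernatant after 21,000xg for 90 min of pooled aliquots from K562 cells (2×10^6 cells/mL) treated with 10 μM compound for 30 min, heated for 3 min over 48°C-58°C, and extracted in PBS with 0.5% NP-40 at 4°C. Values, from duplicates, describe thermal stability against control samples on a log2 fold-change scale.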

volasertib = compound: CC[C@@H]1C(=O)N(C)c2cnc(Nc3ccc(C(=O)N[C@H]4CC[C@H](N5CCN(CC6CC6)CC5)CC4)cc3OC)nc2N1C(C)C [volasertib]
Summary of the method: as §1

epoxomicin = compound: CC[C@H](C)[C@@H](C(=O)N[C@@H]([C@@H](C)O)C(=O)N[C@@H](CC(C)C)C(=O)[C@]1(CO1)C)NC(=O)[C@H]([C@@H](C)CC)N(C)C(=O)C [epoxomicin]
Summary of the method: as §1

[2] = compound: CCn1c(C(=O)N(C2CC2)C2CC2)cc2c3c(ncn3C)c(Nc3cc(C)n(C)n3)nc21
Summary of the method: as §1

[3] = compound: CCn1cc(-c2ccnc3[nH]c(-c4cccc(CN(C)C)c4)cc23)c(-c2ccc(NC(=O)N(C)C)cc2)n1
Summary of the method: as §1

[4] = compound: CN(C)CC(=O)Nc1ccc2[nH]c(=O)c3ccccc3c2c1
Summary of the method: as §1

rosiglitazone = compound: CN(CCOC1=CC=C(C=C1)C[C@H]2C(=O)NC(=O)S2)C3=CC=CC=N3 (racemic) [rosiglitazone]
Summary of the method: as §1

[5] = compound: CN1C2=C(C3=C1C(=O)N(N=C3)CC4=CC(=CC=C4)N)SC(=C2)S(=O)C
Summary of the method: as §1

[6] = compound: CN1CCC(CNc2ccc3ncc(-c4cccc(OC(F)(F)F)c4)n3n2)CC1
Summary of the method: as §1

saracatinib = compound: CN1CCN(CCOc2cc(OC3CCOCC3)c3c(Nc4c(Cl)ccc5c4OCO5)ncnc3c2)CC1 [saracatinib]
Summary of the method: as §1

sotrastaurin = compound: CN1CCN(c2nc(C3=C(c4c[nH]c5ccccc45)C(=O)NC3=O)c3ccccc3n2)CC1 [sotrastaurin]
Summary of the method: as §1

alvocidib = compound: CN1CC[C@H](c2c(O)cc(O)c3c(=O)cc(-c4ccccc4Cl)oc23)[C@H](O)C1 [alvocidib]
Summary of the method: as §1

Tubastatin A = compound: CN1CCc2c(c3ccccc3n2Cc2ccc(C(=O)NO)cc2)C1 [Tubastatin A]
Summary of the method: as §1

[7] = compound: CNC(=O)C1=CC=CC=C1NC2=NC(=NC=C2Cl)NC3=C(C=C(C=C3)N4CCOCC4)OC
Summary of the method: as §1

defactinib = compound: CNC(=O)c1ccc(Nc2ncc(C(F)(F)F)c(NCc3nccnc3N(C)S(C)(=O)=O)n2)cc1 [defactinib]
Summary of the method: as §1

rucaparib = compound: CNCc1ccc(-c2[nH]c3cc(F)cc4c3c2CCNC4=O)cc1 [rucaparib]
Summary of the method: as §1

[8] = compound: CNc1nc(-c2ccc3c(N)n[nH]c3c2)cc(N2C[C@@H](C(=O)NC3CCCCC3)CC[C@H]2C)n1
Summary of the method: as §1

encorafenib = compound: COC(=O)N[C@@H](C)CNc1nccc(-c2cn(C(C)C)nc2-c2cc(Cl)cc(NS(C)(=O)=O)c2F)n1 [encorafenib]
Summary of the method: as §1

[9] = compound: COC(=O)[C@H](CCSC)NC(=O)C1=C(C=C(C=C1)NC[C@H](CS)N)C2=CC=CC=C2
Summary of the method: as §1

[10] = compound: CC[C@H](C)N1C=C(C2=C(C=C(C=C21)C3=CN=C(C=C3)N4CCNCC4)C(=O)NCC5=C(C=C(NC5=O)C)C)C
Summary of the method: as §1

Chain of UniProt O95628 (O95628 whole entry, looked up): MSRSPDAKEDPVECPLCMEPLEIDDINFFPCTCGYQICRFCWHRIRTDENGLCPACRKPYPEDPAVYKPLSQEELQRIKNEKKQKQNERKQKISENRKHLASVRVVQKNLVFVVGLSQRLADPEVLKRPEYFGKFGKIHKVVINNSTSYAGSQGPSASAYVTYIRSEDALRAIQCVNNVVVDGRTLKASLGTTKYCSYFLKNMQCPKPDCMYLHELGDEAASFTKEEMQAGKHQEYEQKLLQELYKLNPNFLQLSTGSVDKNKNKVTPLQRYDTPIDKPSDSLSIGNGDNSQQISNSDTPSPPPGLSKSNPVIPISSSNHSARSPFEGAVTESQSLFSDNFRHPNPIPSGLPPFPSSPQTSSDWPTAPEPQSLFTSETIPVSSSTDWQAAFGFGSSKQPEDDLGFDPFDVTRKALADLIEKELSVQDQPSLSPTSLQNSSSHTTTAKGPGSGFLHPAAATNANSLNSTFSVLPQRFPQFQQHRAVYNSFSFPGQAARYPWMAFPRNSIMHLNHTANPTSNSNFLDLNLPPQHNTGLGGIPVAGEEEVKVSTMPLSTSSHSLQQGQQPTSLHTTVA
Chain of UniProt Q96G28 (Q96G28 whole entry, looked up): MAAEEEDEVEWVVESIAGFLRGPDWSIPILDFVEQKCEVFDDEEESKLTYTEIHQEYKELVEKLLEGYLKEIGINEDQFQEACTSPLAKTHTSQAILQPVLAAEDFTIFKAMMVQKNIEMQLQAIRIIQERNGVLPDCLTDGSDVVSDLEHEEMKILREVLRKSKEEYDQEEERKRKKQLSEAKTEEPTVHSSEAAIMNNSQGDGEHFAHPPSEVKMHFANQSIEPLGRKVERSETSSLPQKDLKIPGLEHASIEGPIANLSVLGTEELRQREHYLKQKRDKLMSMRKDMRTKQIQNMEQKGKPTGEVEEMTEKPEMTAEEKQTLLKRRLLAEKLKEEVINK
Chain of UniProt Q5T655 (Q5T655 whole entry, looked up): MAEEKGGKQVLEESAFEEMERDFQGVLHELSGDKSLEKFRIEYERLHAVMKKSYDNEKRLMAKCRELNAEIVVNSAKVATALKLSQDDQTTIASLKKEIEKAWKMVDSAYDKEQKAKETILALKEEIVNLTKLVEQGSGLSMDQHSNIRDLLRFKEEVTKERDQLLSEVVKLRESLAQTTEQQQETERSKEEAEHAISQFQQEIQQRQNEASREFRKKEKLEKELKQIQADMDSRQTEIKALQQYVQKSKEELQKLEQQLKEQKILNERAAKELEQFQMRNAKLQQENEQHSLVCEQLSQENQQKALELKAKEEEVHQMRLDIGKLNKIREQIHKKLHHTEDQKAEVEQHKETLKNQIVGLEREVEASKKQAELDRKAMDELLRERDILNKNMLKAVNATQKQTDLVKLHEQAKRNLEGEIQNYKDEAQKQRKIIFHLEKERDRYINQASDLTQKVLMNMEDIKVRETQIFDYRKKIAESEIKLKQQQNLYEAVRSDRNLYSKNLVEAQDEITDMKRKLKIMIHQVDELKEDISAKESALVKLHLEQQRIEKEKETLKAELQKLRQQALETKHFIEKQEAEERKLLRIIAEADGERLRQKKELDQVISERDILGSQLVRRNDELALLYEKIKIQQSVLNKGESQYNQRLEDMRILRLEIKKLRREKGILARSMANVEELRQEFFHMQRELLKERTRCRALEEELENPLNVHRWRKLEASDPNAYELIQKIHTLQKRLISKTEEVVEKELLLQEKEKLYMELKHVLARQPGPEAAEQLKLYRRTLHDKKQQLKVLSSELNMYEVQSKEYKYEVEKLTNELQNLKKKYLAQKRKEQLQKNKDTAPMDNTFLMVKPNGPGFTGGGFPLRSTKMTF
Chain of UniProt Q8WUD6 (Q8WUD6 whole entry, looked up): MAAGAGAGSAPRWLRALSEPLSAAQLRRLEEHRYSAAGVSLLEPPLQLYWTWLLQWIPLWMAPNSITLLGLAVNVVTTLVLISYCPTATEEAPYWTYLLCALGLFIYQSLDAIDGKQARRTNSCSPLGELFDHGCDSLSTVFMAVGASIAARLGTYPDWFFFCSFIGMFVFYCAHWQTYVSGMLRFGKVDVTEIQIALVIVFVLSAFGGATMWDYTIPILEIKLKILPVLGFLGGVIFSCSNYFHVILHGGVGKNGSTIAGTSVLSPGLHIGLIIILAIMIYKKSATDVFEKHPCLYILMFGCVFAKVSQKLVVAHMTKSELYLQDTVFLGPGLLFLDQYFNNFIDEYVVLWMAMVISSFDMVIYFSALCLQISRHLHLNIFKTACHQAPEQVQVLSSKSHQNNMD
Chain of UniProt O60583 (O60583 whole entry, looked up): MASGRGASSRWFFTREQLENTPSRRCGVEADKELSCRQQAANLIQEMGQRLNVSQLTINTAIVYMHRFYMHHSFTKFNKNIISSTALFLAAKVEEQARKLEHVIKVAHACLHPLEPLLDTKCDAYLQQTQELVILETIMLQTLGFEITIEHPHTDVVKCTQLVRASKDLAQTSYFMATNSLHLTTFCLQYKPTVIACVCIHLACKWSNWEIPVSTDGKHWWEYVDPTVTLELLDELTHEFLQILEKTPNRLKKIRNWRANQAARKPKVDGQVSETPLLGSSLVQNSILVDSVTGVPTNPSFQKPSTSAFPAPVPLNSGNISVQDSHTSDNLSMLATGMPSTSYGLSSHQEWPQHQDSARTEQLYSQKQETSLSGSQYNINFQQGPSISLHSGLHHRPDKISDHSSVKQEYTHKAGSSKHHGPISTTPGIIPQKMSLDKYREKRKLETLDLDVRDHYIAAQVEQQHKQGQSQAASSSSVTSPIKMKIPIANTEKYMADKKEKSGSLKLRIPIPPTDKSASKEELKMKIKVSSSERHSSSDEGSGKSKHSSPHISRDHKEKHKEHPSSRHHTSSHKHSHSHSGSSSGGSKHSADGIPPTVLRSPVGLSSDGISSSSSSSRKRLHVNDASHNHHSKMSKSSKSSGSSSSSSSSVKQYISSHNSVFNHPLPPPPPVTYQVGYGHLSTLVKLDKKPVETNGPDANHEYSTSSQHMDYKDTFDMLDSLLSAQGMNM
Chain of UniProt Q9BWU1 (Q9BWU1 whole entry, looked up): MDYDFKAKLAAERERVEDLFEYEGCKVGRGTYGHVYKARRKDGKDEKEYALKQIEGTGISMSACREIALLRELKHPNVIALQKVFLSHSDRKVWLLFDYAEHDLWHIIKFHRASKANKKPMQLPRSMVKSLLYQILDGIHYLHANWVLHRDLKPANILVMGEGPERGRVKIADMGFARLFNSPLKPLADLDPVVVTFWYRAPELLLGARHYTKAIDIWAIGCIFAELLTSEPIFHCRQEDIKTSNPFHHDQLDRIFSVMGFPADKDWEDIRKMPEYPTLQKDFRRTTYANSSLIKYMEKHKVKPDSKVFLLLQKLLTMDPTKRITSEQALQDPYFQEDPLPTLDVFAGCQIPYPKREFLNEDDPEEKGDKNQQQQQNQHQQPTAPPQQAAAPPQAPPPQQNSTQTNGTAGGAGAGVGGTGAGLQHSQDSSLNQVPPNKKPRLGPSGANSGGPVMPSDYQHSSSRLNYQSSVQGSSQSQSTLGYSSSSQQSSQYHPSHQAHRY
Chain of UniProt Q13286 (Q13286 whole entry, looked up): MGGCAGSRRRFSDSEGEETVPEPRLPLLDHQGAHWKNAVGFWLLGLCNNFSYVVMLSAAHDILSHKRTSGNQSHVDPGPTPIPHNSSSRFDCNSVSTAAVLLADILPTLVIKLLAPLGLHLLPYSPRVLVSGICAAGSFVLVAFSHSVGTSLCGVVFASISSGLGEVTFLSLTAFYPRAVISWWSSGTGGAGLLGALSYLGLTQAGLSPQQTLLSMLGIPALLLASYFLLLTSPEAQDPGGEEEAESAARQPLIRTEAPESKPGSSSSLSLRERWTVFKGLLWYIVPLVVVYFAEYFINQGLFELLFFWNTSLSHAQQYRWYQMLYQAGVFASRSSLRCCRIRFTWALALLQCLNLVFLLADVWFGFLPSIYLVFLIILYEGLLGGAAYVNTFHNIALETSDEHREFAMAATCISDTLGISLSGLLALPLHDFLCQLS
Chain of UniProt Q00537 (Q00537 whole entry, looked up): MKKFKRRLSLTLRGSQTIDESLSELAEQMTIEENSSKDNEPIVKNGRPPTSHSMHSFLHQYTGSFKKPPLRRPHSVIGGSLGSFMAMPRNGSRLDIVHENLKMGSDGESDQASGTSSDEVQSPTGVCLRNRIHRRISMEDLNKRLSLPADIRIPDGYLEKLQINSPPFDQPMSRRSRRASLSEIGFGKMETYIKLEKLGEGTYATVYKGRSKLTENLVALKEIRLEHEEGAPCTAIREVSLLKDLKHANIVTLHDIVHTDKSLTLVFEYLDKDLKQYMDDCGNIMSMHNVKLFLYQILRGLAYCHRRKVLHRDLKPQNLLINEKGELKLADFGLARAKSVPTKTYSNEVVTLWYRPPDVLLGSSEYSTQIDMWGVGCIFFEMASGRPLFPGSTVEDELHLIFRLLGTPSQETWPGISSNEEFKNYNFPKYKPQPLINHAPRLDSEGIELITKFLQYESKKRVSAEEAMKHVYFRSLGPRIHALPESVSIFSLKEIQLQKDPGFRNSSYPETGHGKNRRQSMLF
Chain of UniProt P11802 (P11802 whole entry, looked up): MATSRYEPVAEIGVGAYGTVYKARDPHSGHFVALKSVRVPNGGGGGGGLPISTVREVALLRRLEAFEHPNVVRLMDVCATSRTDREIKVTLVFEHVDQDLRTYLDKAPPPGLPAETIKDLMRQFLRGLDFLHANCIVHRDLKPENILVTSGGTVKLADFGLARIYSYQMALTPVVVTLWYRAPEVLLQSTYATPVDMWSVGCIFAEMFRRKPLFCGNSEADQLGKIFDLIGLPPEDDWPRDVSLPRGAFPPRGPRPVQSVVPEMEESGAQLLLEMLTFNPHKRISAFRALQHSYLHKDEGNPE
Chain of UniProt A8MTT3 (A8MTT3 whole entry, looked up): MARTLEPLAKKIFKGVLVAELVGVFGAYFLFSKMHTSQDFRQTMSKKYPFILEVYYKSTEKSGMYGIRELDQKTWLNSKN
Chain of UniProt P33552 (P33552 whole entry, looked up): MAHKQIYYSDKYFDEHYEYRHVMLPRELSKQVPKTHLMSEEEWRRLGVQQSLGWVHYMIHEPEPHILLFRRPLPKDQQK

Target | log2 fold change [1] | log2 fold change (volasertib) | log2 fold change (epoxomicin) | log2 fold change [2] | log2 fold change [3] | log2 fold change [4] | log2 fold change (rosiglitazone) | log2 fold change [5] | log2 fold change [6] | log2 fold change (saracatinib) | log2 fold change (sotrastaurin) | log2 fold change (alvocidib) | log2 fold change (Tubastatin A) | log2 fold change [7] | log2 fold change (defactinib) | log2 fold change (rucaparib) | log2 fold change [8] | log2 fold change (encorafenib) | log2 fold change [9] | log2 fold change [10]
CIR1 (UniProt Q86X95) | 0 | 0.049 | -0.212 | -0.015 | 0.055 | 0.142 | -0.169 | 0.234 | -0.458 | -0.02 | -0.039 | 0.256 | 0.078 | -0.061 | 0.418 | 0.102 | 0.057 | 0.04 | 0.207 | –
CFAP36 isoform 2 (UniProt Q96G28) | -0.159 | -0.433 (active) | -0.017 | 0.077 | 0.048 | 0.005 | 0.06 | 0.051 | -0.049 | -0.01 | -0.023 | -0.132 | 0.116 | 0.1 | 0.13 | 0.064 | -0.058 | 0.053 | 0.05 | –
CEBPZOS (UniProt A8MTT3) | 0.002 | -0.035 | – | 0.057 | 0.013 | -0.001 | 0.101 | -0.103 | -0.015 | 0.079 | – | – | -0.06 | 0.039 | -0.012 | 0.159 | -0.032 | -0.038 | -0.02 | -0.038
CDCA2 (UniProt Q69YH5) | 0.193 | 0.275 | -0.025 | 0.015 | 0.152 | -0.038 | – | – | 0.205 | – | -0.148 | 0.008 | 0.217 | -0.152 | -0.063 | 0.011 | – | 0.318 | -0.03 | -0.131
CDK19 (UniProt Q9BWU1) | 0.016 | -0.064 | -0.114 | 0.038 | -0.1 | -0.068 | – | 0.003 | 0.456 | 0.006 | 0.035 | 0.585 (active) | -0.104 | -0.209 | 0.046 | 0.345 | 0.03 | -0.086 | -0.005 | 0.069
CKS2 (UniProt P33552) | 0.01 | -0.044 | – | – | -0.23 | – | 0.028 | 0.023 | 0.594 (active) | -0.044 | – | – | 0.031 | – | – | 0.025 | -0.101 | 0.078 | – | 0.029
C15orf41 (UniProt Q9Y2V0) | -0.04 | -0.188 | -0.165 | -0.023 | -0.333 (active) | -0.022 | – | 0.019 | 0.001 | 0.009 | 0.042 | -0.042 | 0.011 | -0.137 | -0.008 | 0.081 | -0.017 | 0.01 | 0.079 | –
CRTC2 (UniProt Q53ET0) | 0.014 | 0.016 | 0.098 | -0.023 | – | -0.009 | -0.043 | – | – | – | -0.09 | – | -0.031 | -0.269 | -0.218 | 0.053 | – | -0.026 | -0.103 | 0.061
CASP10 isoform 4 (UniProt Q92851) | -0.091 | -0.582 (active) | 0.004 | – | 0.121 | -0.016 | -0.093 | 0.023 | -0.331 | 0.034 | -0.138 | -0.116 | 0.127 | – | 0.028 | 0.111 | 0.04 | 0.164 | -0.039 | 0.015
CCNT2 (UniProt O60583) | 0.035 | -0.096 | 0.004 | – | -0.084 | – | – | 0.023 | -0.101 | -0.016 | -0.372 | – | 0.157 | – | – | -0.112 | 0.04 | 0.119 | – | 0.056
CLN3 (UniProt Q13286) | -0.003 | 0.055 | 0.09 | -0.008 | – | -0.001 | -0.002 | 0.074 | – | 0.046 | – | 0.107 | 0.065 | 0.004 | -0.039 | 0.082 | -0.097 | -0.053 | 0.149 | -0.038
C19orf54 (UniProt Q5BKX5) | 0.054 | -0.06 | 0.094 | -0.152 | 0.056 | 0.036 | – | -0.177 | -0.141 | 0.049 | -0.221 | 0.178 | 0.092 | 0.002 | -0.136 | 0.255 | -0.108 | 0.005 | -0.031 | –
CLN8 (UniProt Q9UBY8) | 0.069 | 0.001 | – | -0.101 | 0.005 | 0.145 | 0.327 | 0.135 | 0.191 | 0.073 | 0.107 | 0.061 | -0.225 | 0.022 | -0.062 | -0.061 | -0.292 | -0.117 | 0.05 | 0.077
CFAP47 (UniProt Q6ZTR5) | 0.063 | 0.065 | -0.006 | – | – | -0.248 | 0.108 | 0.23 | – | 0.001 | – | – | – | – | -0.063 | -0.062 | -0.142 | -0.173 | 0.084 | –
CHPT1 (UniProt Q8WUD6) | -0.324 | -0.228 | -0.176 | – | -0.042 | – | – | 0.047 | -0.79 (active) | -0.066 | -0.016 | -0.118 | -0.08 | – | – | -0.069 | 0.034 | 0.103 | – | 0.119
CDK4 (UniProt P11802) | 0.16 | 0.071 | 0.16 | -0.018 | – | -0.085 | 0 | 0.146 | – | -0.03 | -0.028 | 0.098 | – | 0.07 | -0.039 | 0.051 | -0.057 | -0.008 | -0.07 | 0.117
CFAP58 (UniProt Q5T655) | -0.353 | -0.04 | – | – | -0.112 | – | – | – | -0.272 | – | – | – | – | – | – | -1.21 (active) | – | 0.265 | – | –
CNOT4 isoform 9 (UniProt O95628) | 0.198 | -0.006 | – | 0.017 | -0.095 | 0.046 | -0.022 | -0.105 | 0.072 | 0.077 | – | 0 | -0.027 | 0.187 | -0.129 | -0.057 | -0.021 | -0.05 | 0.038 | -0.046
CDK17 isoform 2 (UniProt Q00537) | -0.153 | -0.079 | 0.07 | 0.032 | -0.012 | 0.046 | 0.038 | 0.022 | 0.051 | 0.008 | -0.036 | 0.602 (active) | – | -0.017 | 0.11 | 0.494 | 0.06 | -0.027 | 0.014 | –
